# About 480 (0.16%) of roughly 300,000 compounds were called active.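 Rule for the calls: active = inhibition over 29.93%, a cutoff 3 SD above the screen mean, later confirmed by dose response; inconclusive = inhibition over 29.93% but no dose response follow-up; inactive = inhibition at most 29.93% or unconfirmed.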 These entries were drawn from the full list. Potency and affinity values are given separately.
# Assay: PhoP-dependent GFP reporter repression – Salmonella Typhimurium, primary screen (AID 1863);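 note: 0% = low Mg2+ inducing control and 100% = high Mg2+ repressing control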
# Conditions: S. Typhimurium PhoP-regulated promoter GFP reporter, 4 h; at 50 µM; active compounds read high
row,Compound,inhibition
1,COc1ccc(S(=O)(=O)N2CC(C)N(C(=O)N(C)C)C2C)cc1 (centres undefined),-6.03% (inactive)
2,COc1ccc(-n2cnnc2SCC(=O)Nc2ccccc2F)cc1,-6.73% (inactive)
3,CCOc1ccccc1NC(=O)CSc1nnc(CNC(=O)c2c(F)cccc2Cl)o1,1.66% (inactive)
4,COc1ccc(NC(=O)COc2ccc(/C=N/n3c(C)nnc3C)cc2OC)cc1,-10.3% (inactive)
5,COC(=O)Nc1ccc(S(=O)(=O)N2CCCCCC2)cc1,-7.01% (inactive)
6,Cc1ccc(C)c(N(CC(=O)NC(C)C)C(=O)CCC(=O)Nc2ccccn2)c1,-3.9% (inactive)
7,COCC1=C(C(=O)OC(C)OC(=O)OC(C)C)N2C(=O)[C@@H](NC(=O)/C(=N\OC)c3csc(N)n3)[C@H]2SC1 (some centres undefined),-12.3% (inactive)
8,CO/N=C(\C(=O)N[C@@H]1C(=O)N2C(C(=O)O)=C(COC(N)=O)CS[C@H]12)c1ccco1,4.28% (inactive)
9,O=S(=O)(N/N=C/c1ccc(N2CCOCC2)cc1)c1ccc(Br)cc1,-5.5% (inactive)
10,Cc1nn2c(-c3ccccc3)ccnc2c1Br,0.66% (inactive)
11,Cc1ccc(S(=O)(=O)/N=C2/C=C(C3C(=O)CC(C)(C)CC3=O)C(=O)c3ccccc32)cc1,8.77% (inactive)
12,CCc1ccc(S(=O)(=O)/N=C2\C=C(Nc3ccc(O)cc3)C(=O)c3ccccc32)cc1,15.4% (inactive)
13,CCc1ccc(S(=O)(=O)/N=C2\C=CC(=O)c3ccccc32)cc1,3.04% (inactive)
14,Cc1ccc(S(=O)(=O)/N=C2/C=C(Sc3ncn[nH]3)C(=O)c3ccccc32)c(C)c1,192% (inactive)
15,CCOC(=O)c1cn(Cc2ccccc2)c(C(=O)OC(C)(C)C)c1O,2.15% (inactive)
16,CN(CC(=O)Nc1ccccc1Br)C(=O)c1ccc(COc2ccccc2)cc1,1.64% (inactive)
17,Oc1cccc2cc3cccc(O)c3c(O)c12,5.42% (inactive)
18,O=C(O)c1cc2ccc3cccc4ccc(c1)c2c34,7.13% (inactive)
19,CC(=O)NC12CC3CC(C1)CC(C(=O)Nc1nccs1)(C3)C2,-6.86% (inactive)
20,O=C(COc1ccc(Cl)cc1)Nc1ccc(C(=O)O)cc1NC(=O)COc1ccc(Cl)cc1,-0.41% (inactive)
21,COc1cc(/C=C/C(=O)N(C)c2ccccc2C(=O)O)cc(OC)c1OC,-9.48% (inactive)
22,CC(C)(C)c1cc(NCCCn2ccnc2)n2ncc(-c3ccccc3)c2n1,-5.57% (inactive)
23,CC(C)Nc1cc(C(C)(C)C)nc2c(-c3ccccc3)cnn12,1.4% (inactive)
24,C[C@@H]1CN(Cc2nc(-c3cccs3)no2)C[C@H](C)O1,17.7% (inactive)

row,Compound,inhibition
1,COc1ccc(CC2NCCC3(O)CCCCC23)cc1 (centres undefined),-4.79% (inactive)
2,CCOc1ccc(C(=O)Nc2ccc(C(=O)N3CCOCC3)cc2)c(OCC)c1,2.54% (inactive)
3,CCCCC(CC)CNC(=O)C1CC=CCC1C(=O)O (centres undefined),-4.78% (inactive)
4,Cc1cc2oc(C(=O)Nc3ccc(S(N)(=O)=O)cc3)c(C)c2cc1Cl,0.34% (inactive)
5,COC(=O)c1ccc(Nc2c([N+](=O)[O-])ccc3nonc23)cc1,-2.08% (inactive)
6,Cc1ccc(S(=O)(=O)N(C)C)cc1NC(=O)COC(=O)COc1ccc2c(c1)CCC2,-2.74% (inactive)
7,Cc1cc(N2CCC(C)CC2)nc2cccc(O)c12,11.4% (inactive)
8,Cc1cccc(Nc2nc3ccccc3s2)c1C,6.62% (inactive)
9,Cc1cc(Nc2ccccc2O)c2ccccc2n1,8.86% (inactive)
10,Cc1cc(Nc2ccccc2)nc2cc(O)ccc12,60.3% (inactive)
11,CCOc1ccc(NC(=O)CSc2nc3cccnc3n2CCOC)cc1,8.6% (inactive)
12,O=C(NC(=S)N1CCN(C/C=C/c2ccccc2)CC1)c1cccnc1,-1.23% (inactive)
13,Cc1cc(C)n(-c2nc(NCCO)c3c4c(sc3n2)CCCC4)n1,1.98% (inactive)
14,Cc1cc(C)n(-c2nc(NCCCN(C)C)c3c4c(sc3n2)CCCC4)n1,-3.42% (inactive)
15,Cn1cc(C(=O)NCc2cccnc2)c(=O)c2cc(S(=O)(=O)N3CCCCCC3)ccc21,1.24% (inactive)
16,CS(=O)(=O)N(Cc1ccc(C(=O)NCCSCc2ccco2)cc1)c1ccccc1,-4.62% (inactive)
17,Cc1cccc(N2CCN(C(=O)c3ccnn3C)CC2)c1C,0.84% (inactive)
18,COCCNCC(O)CON=C1c2ccccc2-c2ccccc21 (centres undefined),-2.34% (inactive)
19,CC(C)(C)NCC(O)CON=C1c2ccccc2-c2ccccc21 (centres undefined),-0.28% (inactive)
20,Cc1n[nH]c(=S)n1-c1cccc(Cl)c1,-6.91% (inactive)
21,CCN(CC)CCCNC(=O)c1cn(CC)c2cc(N3CCN(C(=O)c4ccco4)CC3)c(F)cc2c1=O,14.4% (inactive)
22,CCN(CC)CCNC(=O)c1cn(CC)c2cc(N3CCN(C)CC3)c(F)cc2c1=O,25.1% (inactive)
23,CCn1cc(C(=O)NCc2ccc3c(c2)OCO3)c(=O)c2cc(F)c(N3CCN(C)CC3)cc21,6.63% (inactive)
24,CC1(C)S/C(=N/N=C/c2cccs2)NC1=O,0.99% (inactive)

row,Compound,inhibition
1,Cc1ccc(C)c(N2CCN(c3ccc([N+](=O)[O-])cn3)CC2)c1,1.13% (inactive)
2,Cn1c(CNC(=O)c2ccc3c(c2)OCO3)nnc1SCC(=O)Nc1ccc(F)cc1,2.02% (inactive)
3,COc1ccc(Br)cc1CN(C)C(=O)c1ccccc1OCc1c(C)noc1C,-8.01% (inactive)
4,Cc1ccc(N(CC(=O)NC2CCCCC2)S(=O)(=O)c2c(C)noc2C)cc1,6.34% (inactive)
5,CC(C)(CO)NCc1c(OCc2ccc(Cl)cc2)ccc2ccccc12,-7.49% (inactive)
6,CC(O)CNCCNCc1c(OCc2ccccc2)ccc2ccccc12 (centres undefined),32.8% (inactive)
7,COc1ccc(S(=O)(=O)N2CCC(NC(=O)C3CCCCC3)CC2)cc1,4.35% (inactive)
8,Cc1ccc(-c2ccc(=O)n(CC(=O)NCc3ccco3)n2)cc1,6.56% (inactive)
9,COc1ccc(NC(=O)C2CCN(S(=O)(=O)c3ccc(OC)c(OC)c3)CC2)c(OC)c1,5.61% (inactive)
10,CCOC(=O)C(=O)Nc1ccccc1C(=O)OCC,9.09% (inactive)
11,CCOC(=O)c1cnc(-c2ccccc2O)nc1Cl,3.92% (inactive)
12,C[C@@H]1CC=C[C@H]2[C@H]1C(=O)N(Cc1ccccc1)[C@H]2c1ccc(-c2ccc(F)cc2)cc1F,-3.92% (inactive)
13,Cc1cc(C)c2[nH]c(=O)c(C(c3nnnn3CC3CCCO3)N3CCCC(C)C3)cc2c1 (centres undefined),-1.81% (inactive)
14,O=[N+]([O-])c1ccc(Cl)cc1Sc1nc2ccccc2o1,0.44% (inactive)
15,O=[N+]([O-])c1ccc(CSc2nc3ccccc3o2)cc1,8.78% (inactive)
16,O=S(=O)(Nc1nccs1)c1cnc(Cl)c(Br)c1,-2.83% (inactive)
17,Cc1cc(C(=O)CN2C(=O)NC3(CCCc4ccccc43)C2=O)c(C)n1Cc1cccs1 (centres undefined),8.89% (inactive)
18,CSCCC(NC(=O)c1cccc([N+](=O)[O-])c1)C(=O)OCC(=O)N1CCCC1=O (centres undefined),1.97% (inactive)
19,CCN=C1SC(CC(=O)NC2CCCCC2)C(=O)N1CC (centres undefined),8.13% (inactive)
20,Clc1ccc(-c2c[n+](Cc3cccc(Cl)c3)c3n2CCC3)cc1,5.53% (inactive)
21,Cc1ccc(-c2c[n+](Cc3ccc(Cl)cc3)c3n2CCC3)cc1,-4.34% (inactive)
22,Clc1ccc(C[n+]2cc(-c3ccccc3)n3c2CCCCC3)c(Cl)c1,8.08% (inactive)
23,Cc1ccc(C[n+]2cc(-c3ccc(Cl)cc3)n3c2CCC3)cc1,31.5% (inactive)
24,COC(=O)C(C)(C(=O)OC)c1ccc(C(F)(F)F)cc1[N+](=O)[O-],-5.58% (inactive)

row,Compound,inhibition
1,C=CCN1C(=O)C(CC(=O)Nc2ccc(OCC)cc2)N(Cc2ccccn2)C1=S (centres undefined),-2.55% (inactive)
2,Cc1ccc(NC(=S)N2CCOCC2)c(C)c1,-0.67% (inactive)
3,CN1C(=O)C(O)(CC(=O)c2cccs2)c2ccccc21 (centres undefined),-3.39% (inactive)
4,O=C1C(=O)N(CC2CCCO2)C(c2ccccc2[N+](=O)[O-])/C1=C(/O)c1ccccc1 (centres undefined),2.01% (inactive)
5,CC1(C)CC(=O)C2=C(C1)OC(c1ccncc1)C(C#N)=C2N (centres undefined),-4.82% (inactive)
6,O=C(NC1CCCCC1)C1CCN(c2cnccn2)CC1,17.7% (inactive)
7,O=C(NC(Cc1ccccc1)C(=O)NCc1ccccn1)c1ccco1 (centres undefined),1.32% (inactive)
8,Nc1nc2ccccc2n1CCOc1ccc(F)cc1,10.1% (inactive)
9,Nc1nc2ccccc2n1CCOc1ccc(Cl)cc1,11.6% (inactive)
10,CCn1c(N)nc2ccccc21,5.85% (inactive)
11,Cc1ccc(Cn2c(N)nc3ccccc32)cc1,11.5% (inactive)
12,CC(NC(=O)c1ccco1)C(=O)OCC(=O)c1ccc(Cl)s1 (centres undefined),-10.8% (inactive)
13,CN1C(C(=O)Nc2ncccn2)=C(O)c2ccccc2S1(=O)=O,5.72% (inactive)
14,COc1cc(C(=O)NCc2nnc(SCC(=O)Nc3cc(C)on3)o2)cc(OC)c1OC,-1.06% (inactive)
15,CCOC(CNC(=O)Cn1nc(Cc2ccncc2)c2ccccc2c1=O)OCC,1.12% (inactive)
16,COc1ccc(O)c(/C=N/Nc2nc3ccccc3[nH]2)c1,-9.48% (inactive)
17,CCN(CC)c1ccc(/C=N/Nc2nc(C)cc(=O)[nH]2)c(O)c1,6.35% (inactive)
18,CCN(CC)c1ccc(/C=N/Nc2ccccc2)c(O)c1,7.3% (inactive)
19,Cc1ccccc1/C=N/Nc1nc2ccccc2[nH]1,-7.4% (inactive)
20,CC1=C(C(N)=O)C(c2ccccn2)n2nc(SCc3ccccc3)nc2N1 (centres undefined),1.82% (inactive)
21,CCCCSc1nc2c(=O)[nH][nH]c(=O)c2n1Cc1ccccc1,-7.79% (inactive)
22,Cc1ccc(NC(=O)NNC(=O)c2ccccc2)cc1,3.02% (inactive)

# From PubChem BioAssay AID1863 (Southern Research Specialized Biocontainment Screening …, 2009)
